Data from the supplement of paper PMC4723716.
± gives the uncertainty stated by the source. The full ranking holds about 9,900 compounds; the median of “viability index relative to DMSO control” is about 1, and the lowest 2% start at about 0.85. The entries come from a sample that favours the lowest values as a whole.

Test system: Plasmodium falciparum NF54 stage V gametocytes
Test: viability index relative to DMSO control (fraction); higher = less gametocyte killing
Conditions: 2.5 µM, incubation time: 72 h
How it was run: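 Compound at 2.5 µM was incubated for 72 hr at 37°C under low oxygen with P. falciparum NF54 stage V gametocytes (0.75% gametocytemia, 1.25% hematocrit, 10 µl, serum-free screening medium) in 1,536-well plates. Staining used 3 µl of 2.5 µM MitoTracker Red CMXRos plus 0.13% saponin for one to two hours, and red particles of 20–70 µm2 were counted in one imaged field per well. Each viability index is that count relative to the plate mean of solvent-only wells.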

[1] = library set: Broad Institute DOS

SMILES	viability index [1]	viability index (library set: Broad Institute Blood Stage)
C[C@@H]1CN([C@H](C)CO)C(=O)c2cc(NC(=O)CCC(F)(F)F)ccc2O[C@@H](C)CCCCO[C@H]1CN(C)C(=O)Nc1cccc2ccccc12	1.08 ± 0.036	
CCS(=O)(=O)Nc1ccc2c(c1)C(=O)N(C)C[C@H](OC)[C@H](C)CN(CC1CCCCC1)[C@H](C)CO2	0.995 ± 0.1	
CN(C)C(=O)c1ccc(-c2ccc([C@H]3[C@@H]4CN(Cc5ccccc5Cl)C[C@H]3N4)cc2)cc1	0.846 ± 0.021	
C[C@@H]1CN([C@H](C)CO)C(=O)c2cc(NC(=O)C3CCCCC3)ccc2O[C@@H](C)CCCCO[C@H]1CN(C)C(=O)CCC(F)(F)F	1.05 ± 0.096	
Cc1ccc(-c2ccccc2[C@H]2[C@@H](C#N)N(c3ncc(-c4ccccc4)s3)[C@H]2CO)cc1	0.985 ± 0.14	
COc1ccc(S(=O)(=O)Nc2ccc3c(c2)C(=O)N([C@@H](C)CO)C[C@H](C)[C@H](CN(C)Cc2ccc(C(F)(F)F)cc2)OCCCC[C@@H](C)O3)cc1	1.05 ± 0.2	
Fc1cccc(-c2ccc([C@@H]3[C@@H]4CN(Cc5cncnc5)C[C@H]3N4)cc2)c1	1.04 ± 0.06	
CCCC#Cc1ccc2c(c1)O[C@H](CN(C)Cc1ccccn1)[C@@H](C)CN([C@@H](C)CO)S2(=O)=O	1.02 ± 0.084	
C[C@H]1CN([C@@H](C)CO)C(=O)c2cc(C#Cc3cccc(F)c3)cnc2O[C@@H]1CN(C)C(=O)C1CCCCC1		0.769 ± 0.073
OC[C@H]1[C@H](c2ccc(C#Cc3ccccc3F)cc2)[C@@H]2CN(CC3CCOCC3)CCCCN12	0.8726 ± 0.0019	
COc1ccc(S(=O)(=O)Nc2ccc3c(c2)CC(=O)N([C@@H](C)CO)C[C@@H](C)[C@@H](CN(C)Cc2ccc(C(=O)Nc4ccccc4N)cc2)O3)cc1	0.844 ± 0.012	
CC(C)NC[C@@H]1[C@H](c2ccc(C3=CCCCC3)cc2)[C@H](CO)N1S(C)(=O)=O	0.996 ± 0.022	
CCCC(=O)Nc1ccc2c(c1)OC[C@H](C)N(CC1CCOCC1)C[C@@H](C)[C@H](OC)CN(C)C2=O	1.02 ± 0.039	
COc1ccc2c3c([nH]c2c1)[C@@H](CO)N(C[C@]31CCN(CC1)S(C)(=O)=O)C(=O)NC1CCCC1	1.01 ± 0.02	
COc1ccc(-c2ccc([C@H]3[C@H]4CNC[C@@H]3N4S(=O)(=O)c3cn(C)cn3)cc2)cc1	1.0563 ± 0.00097	
C[C@@H]1CN([C@@H](C)CO)C(=O)CCCn2cc(nn2)CO[C@@H]1CN(C)S(=O)(=O)c1cn(C)cn1	1.07 ± 0.062	
CN(C)C(=O)c1cccc(-c2ccc3c(c2)[C@H]2[C@H](CCN2C(=O)Cc2ccccc2)[C@H](CO)N3)c1	1.03 ± 0.03	
COC(=O)C[C@H]1CC[C@@H]2[C@H](COc3ccc(NC(=O)Nc4cccc(C#N)c4)cc3C(=O)N2C)O1	1.1 ± 0.091	
O=C(C[C@H]1CC[C@@H]2NC[C@H](O)COC[C@H]2O1)Nc1ccc(-c2ccccc2)cc1	1.0439 ± 3.9e-05	
Cc1ccc(S(=O)(=O)N2CC[C@@H]3[C@H](CO)Nc4ccc(-c5cccc(C(=O)N(C)C)c5)cc4[C@@H]32)cc1	0.77 ± 0.034	
Cc1ccc(S(=O)(=O)Nc2ccc3c(c2)CC(=O)N([C@H](C)CO)C[C@@H](C)[C@@H](CN(C)S(=O)(=O)c2ccccc2)O3)cc1	0.949 ± 0.021	
CN1C(=O)c2cc(NC(=O)c3ccc4c(c3)OCO4)ccc2OC[C@H]2O[C@@H](CC(=O)O)CC[C@@H]21	1.11 ± 0.071	
C[C@@H]1CN([C@@H](C)CO)C(=O)c2ccccc2-c2ccccc2CO[C@@H]1CN(C)C(=O)Nc1cccc(Cl)c1Cl	0.946 ± 0.053	

SMILES	viability index [1]	viability index (library set: Broad Institute Blood Stage)
COc1ccc2c3c([C@@H](CO)NC[C@]33CN(Cc4ccc(cc4)-c4ccccn4)C3)n(C)c2c1	0.997 ± 0.019	
CNC(=O)C[C@@H]1CC[C@@H]2[C@H](COC[C@@H](O)CN2Cc2ccccc2F)O1	1.08 ± 0.086	
O=C(C[C@@H]1CC[C@@H](NS(=O)(=O)c2ccc(F)cc2)[C@H](CO)O1)N1CCN(c2ccccc2)CC1	1.05 ± 0.087	
O=C(Nc1cc(F)ccc1F)N1CCCCN2[C@@H](CO)[C@@H](c3ccc(C4=CCCCC4)cc3)[C@@H]2C1	0.818 ± 0.063	
COCC(=O)Nc1ccc2c(c1)[C@@H]1C[C@@H](CC(=O)NCc3ccc4c(c3)OCO4)O[C@@H](CO)[C@@H]1O2	1.01 ± 0.047	
CO[C@H]1CN(C)C(=O)c2cc(NC(=O)NC(C)C)ccc2OC[C@@H](C)N(C(=O)CN(C)C)C[C@H]1C	1.03 ± 0.043	
COc1ccc2c3c([C@H](CO)N(C[C@]33CN(C3)S(=O)(=O)c3cn(C)cn3)C(=O)Nc3ccc(F)cc3)n(C)c2c1	1.114 ± 0.0043	
C[C@@H]1CN([C@@H](C)CO)C(=O)c2c(c3ccccc3n2C)-c2ccccc2CO[C@H]1CN(C)S(=O)(=O)c1ccc([N+](=O)[O-])cc1	0.93 ± 0.086	
O=C(Nc1ccccc1F)N1CCCCN2[C@H](CO)[C@H](c3ccc(/C=C/c4ccccc4)cc3)[C@H]2C1	0.492 ± 0.14	
CCN(C[C@@H]1N[C@@H](CO)[C@H]1c1ccc(-c2ccc(F)cc2)cc1)C(=O)CN(C)C	0.711 ± 0.021	
COc1ccc(-c2ccccc2[C@@H]2[C@@H](CO)N(C(=O)NC(C)C)[C@H]2C#N)cc1	1.1 ± 0.063	
C[C@@H]1CN([C@@H](C)CO)C(=O)c2c(c3ccccc3n2C)-c2ccccc2CO[C@@H]1CN(C)S(=O)(=O)c1ccc([N+](=O)[O-])cc1	0.998 ± 0.098	
Cc1ccc(S(=O)(=O)N(C)C[C@H]2Oc3cc(C#CC4CCCC4)ccc3S(=O)(=O)N([C@@H](C)CO)C[C@@H]2C)cc1	0.705 ± 0.12	
CNC[C@@H]1OCCCC[C@@H](C)Oc2ccc(NC(=O)Nc3ccc(OC)cc3)cc2C(=O)N([C@H](C)CO)C[C@H]1C	1.05 ± 0.011	
Cc1ccc(S(=O)(=O)Nc2cccc3c2O[C@H](CN(C)C(=O)Nc2ccc(C(F)(F)F)cc2)[C@H](C)CN([C@H](C)CO)C3=O)cc1	1.07 ± 0.04	
O=C(CCN1CCCCC1)N[C@H]1CC[C@@H](CCn2cc(-c3cccc(F)c3)nn2)O[C@H]1CO	1.07 ± 0.038	
COC(=O)C[C@@H]1C[C@@H]2c3cc(NC(=O)c4ccc5c(c4)OCO5)ccc3O[C@@H]2[C@H](CO)O1	0.991 ± 0.033	
COc1ccc2c3c([nH]c2c1)[C@H](CO)N(Cc1nccs1)C[C@]31CCN(Cc2cccnc2)CC1	0.946 ± 0.081	
COc1ccc2c3c([C@@H](CO)N(Cc4ccncc4)C[C@]33CN(C3)C(=O)Nc3cccc(F)c3)n(C)c2c1	1 ± 0.16	
COc1cccc(C#Cc2ccc([C@@H]3[C@H](CO)N4C(=O)CN(C(=O)Cc5cccnc5)C[C@@H]34)cc2)c1	0.904 ± 0.094	
CO[C@H]1CN(C)C(=O)c2ccc(NS(C)(=O)=O)cc2OC[C@H](C)N(CC2CC2)C[C@@H]1C	1.03 ± 0.087	
COc1ccc2c3c([C@@H](CO)N(C[C@]33CN(Cc4ccccc4F)C3)C(=O)Nc3ccc(F)cc3)n(C)c2c1	0.791 ± 0.066	
CS(=O)(=O)N1C[C@@H]2N[C@H](C1)[C@@H]2c1ccc(-c2ccccc2)cc1	0.706 ± 0.03	

SMILES	viability index [1]	viability index (library set: Broad Institute Blood Stage)
Cc1ccccc1-c1ccc([C@H]2[C@@H](CO)N3CCCCN(S(=O)(=O)Cc4ccccc4)C[C@@H]23)cc1	0.991 ± 0.063	
O=C(Cc1cccnc1)N1CC(=O)N2[C@H](C1)[C@@H](c1ccc(C#CC3CCCCC3)cc1)[C@@H]2CO	0.985 ± 0.11	
CC(C)C(=O)Nc1ccc2c(c1)C(=O)N(C)[C@H]1CC[C@@H](CC(=O)NCCc3ccccc3)O[C@@H]1CO2	1.03 ± 0.06	
COCc1cn(CC[C@@H]2CC[C@H](NC(=O)Nc3c(C)noc3C)[C@@H](CO)O2)nn1	1.07 ± 0.097	
Cc1cccc(-c2ccc([C@@H]3[C@@H]4CN(C(=O)CN(C)C)C[C@H]3N4)cc2)c1	0.477 ± 0.045	
COc1ccc2c3c([C@@H](CO)N(C[C@]33CCN(CC3)C(=O)Nc3cccc(F)c3)C(=O)CN3CCOCC3)n(C)c2c1	0.993 ± 0.12	
N#C[C@H]1[C@@H](c2ccc(-c3cccc(F)c3)cc2)[C@H](CO)N1C(=O)NC1CCCC1	1.055 ± 0.0015	
COc1ccc(S(=O)(=O)Nc2ccc3c(c2)CC(=O)N([C@@H](C)CO)C[C@@H](C)[C@H](CN(C)Cc2ccc(C(=O)Nc4ccccc4N)cc2)O3)cc1	0.836 ± 0.077	
COc1cccc(S(=O)(=O)N2CCCCN3[C@@H](CO)[C@H](c4ccc(C#CCC(C)C)cc4)[C@@H]3C2)c1	1.01 ± 0.053	
C[C@@H]1CN([C@@H](C)CO)C(=O)c2ccccc2-c2ccccc2CO[C@@H]1CN(C)Cc1cccnc1	1.049 ± 0.005	
CC(C)(C)S(=O)N1Cc2cc(C(=O)NCc3ccc4c(c3)OCO4)nc(-c3cccc(-c4cccc(F)c4)c3)c2[C@@H]1CCO (stereo partly drawn)	1.04 ± 0.015	
Cc1cccc(S(=O)(=O)N2CC[C@H]3[C@H](CO)Nc4ccc(-c5ccccc5F)cc4[C@H]32)c1	1.08 ± 0.023	
COc1ccc(CN(C)C[C@@H]2OCc3cnnn3CCCC(=O)N([C@H](C)CO)C[C@@H]2C)cc1	0.963 ± 0.038	
Cc1cccc(S(=O)(=O)N2CC[C@@H]3[C@H](CO)Nc4ccc(-c5ccccc5F)cc4[C@@H]32)c1	1.06 ± 0.03	
COc1cccc(C#Cc2ccc3c(c2)O[C@@H](CN(C)C(=O)CN2CCOCC2)[C@@H](C)CN([C@H](C)CO)S3(=O)=O)c1	0.966 ± 0.13	
CCCC#Cc1ccc2c(c1)O[C@@H](CN(C)Cc1ccccn1)[C@@H](C)CN([C@@H](C)CO)S2(=O)=O	0.884 ± 0.045	
CC(=O)N1[C@H](CO)[C@@H](c2ccccc2)C12CN(Cc1ccc(Cl)cc1)C2	1.06 ± 0.056	
CCCC#Cc1cnc2c(c1)C(=O)N([C@@H](C)CO)C[C@@H](C)[C@H](CN(C)C(=O)Nc1cc(F)ccc1F)O2	1.05 ± 0.041	
N#C[C@@H]1[C@@H](c2ccccc2-c2ccccc2)[C@H](CO)N1C(=O)Cc1ccncc1	1.1 ± 0.2	
O=C(Nc1cc(F)ccc1F)N1CCCCN2[C@H](CO)[C@H](c3ccc(C4=CCCCC4)cc3)[C@H]2C1	0.686 ± 0.018	
COCC(=O)N1C[C@@]2(C1)CN(Cc1ccc3OCOc3c1)[C@H](CO)c1c2c2ccc(OC)cc2n1C	0.938 ± 0.068	
COCC#Cc1ccc([C@@H]2[C@H](CO)N3C(=O)CN(C(=O)CN4CCOCC4)C[C@@H]23)cc1	1.02 ± 0.05	
